From the supplement of paper PMC9446081
± gives the standard deviation of the averaged measurements.

What follows are compounds tested against T1, MurF (UniProt P11880) (assay: relative enzymatic activity vs untreated control (fraction); higher = less inhibition). Conditions: 100 µM; incubation time: 2 h at 37 C.
T1 sequence (whole entry): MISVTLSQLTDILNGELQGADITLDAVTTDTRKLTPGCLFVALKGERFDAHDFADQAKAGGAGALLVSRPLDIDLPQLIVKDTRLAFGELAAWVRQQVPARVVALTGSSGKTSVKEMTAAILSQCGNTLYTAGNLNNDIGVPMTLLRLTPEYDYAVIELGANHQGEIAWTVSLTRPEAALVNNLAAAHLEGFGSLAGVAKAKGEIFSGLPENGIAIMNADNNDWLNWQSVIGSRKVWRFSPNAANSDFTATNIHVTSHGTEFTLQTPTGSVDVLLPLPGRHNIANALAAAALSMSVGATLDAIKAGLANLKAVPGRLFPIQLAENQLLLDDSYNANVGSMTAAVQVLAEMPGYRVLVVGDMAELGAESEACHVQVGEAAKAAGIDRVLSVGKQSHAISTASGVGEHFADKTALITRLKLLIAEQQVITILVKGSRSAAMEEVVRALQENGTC
Description: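 In vitro enzymatic inhibition assays (ProFoldin kits) for 12 purified essential E. coli enzymes or complexes, each treated with 218 active antibacterial compounds at 100 µM for 2 h at 37°C. Read-outs were fluorescence or absorbance (phosphate detection, dye binding), converted to activity via standard curves and expressed relative to untreated DMSO controls.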
Compound `Cc1nc2c(=O)n(C)c(=O)nc-2n(C)n1` has a relative enzymatic activity of 0.965 ± 0.26.
`CN1C(=O)[C@]23CC4=CC=C[C@H](O)[C@H]4N2C(=O)[C@@]1(CO)SS3` showed a relative enzymatic activity of 0.973 ± 0.26.
Compound `O=S(=O)(O)O.Oc1cccc2cccnc12` has a relative enzymatic activity of 0.951 ± 0.29.
Compound `O=C1C=C2C(=CCOC2O)O1` (centres undefined) has a relative enzymatic activity of 0.903 ± 0.18.
`CN(C)[C@@H]1C(=O)C(C(N)=O)=C(O)[C@@]2(O)C(O)=C3C(=O)c4c(O)cccc4[C@](C)(O)[C@H]3C[C@@H]12` was tested, and the relative enzymatic activity was 0.983 ± 0.2.
Compound `CCCCCCCCCCCCCCCC[n+]1ccccc1.[Cl-]` has a relative enzymatic activity of 0.0685 ± 0.0074.
For `CN[C@H]1C[C@@H](N)[C@H](O)[C@@H](O[C@@H]2O[C@H](CO)[C@H](O)[C@@H]3O[C@@]4(O[C@H]23)O[C@H]([C@@H](N)CO)[C@H](O)[C@H](O)[C@H]4O)[C@@H]1O`, the relative enzymatic activity was 1.17 ± 0.035.
With `COP(=S)(OC)Oc1cc(Cl)c(Cl)cc1Cl` the relative enzymatic activity was 1.05 ± 0.2.
For `CN(C)[C@@H]1C(=O)[C@@H](C(N)=O)C(=O)[C@@]2(O)C(=O)[C@H]3C(=O)c4c(O)ccc(Cl)c4[C@@](C)(O)[C@H]3C[C@@H]12`, the relative enzymatic activity was 1.2 ± 0.021.
Work on `O=[N+]([O-])c1ccc(N(CCO)CCO)c2c1no[n+]2[O-]` yielded a relative enzymatic activity of 0.923 ± 0.15.
Compound `Cc1c(N)nc([C@H](CC(N)=O)NC[C@@H](N)C(N)=O)nc1C(=O)N[C@H](C(=O)N[C@@H](C)[C@H](O)[C@@H](C)C(=O)N[C@@H](C(=O)NCCc1nc(-c2nc(C(=O)NCCC[S+](C)C)cs2)cs1)[C@@H](C)O)[C@@H](O[C@H]1O[C@H](CO)[C@H](O)[C@@H](O)[C@H]1O[C@H]1O[C@H](CO)[C@@H](O)[C@H](OC(N)=O)[C@@H]1O)c1cnc[nH]1` has a relative enzymatic activity of 1.15 ± 0.074.
With `C[CH2][Hg][S]c1ccccc1C(=O)[O-].[Na+]` the relative enzymatic activity was 0.982 ± 0.28.
`Cc1c(N)nc([C@H](CC(N)=O)NC[C@@H](N)C(N)=O)nc1C(=O)N[C@H](C(=O)N[C@@H](C)[C@H](O)[C@@H](C)C(=O)N[C@@H](C(=O)NCCc1nc(-c2nc(C(=O)NCCC[S+](C)C)cs2)cs1)[C@@H](C)O)[C@@H](O[C@H]1O[C@H](CO)[C@H](O)[C@@H](O)[C@H]1O[C@H]1O[C@H](CO)[C@@H](O)[C@H](OC(N)=O)[C@@H]1O)c1c[nH]cn1` gave a relative enzymatic activity of 0.537 ± 0.75.
`[O-][n+]1ccccc1[S][Zn][S]c1cccc[n+]1[O-]` gave a relative enzymatic activity of 0.973 ± 0.15.
`Cn1ncnc2c(=O)n(C)c(=O)nc1-2` was tested, and the relative enzymatic activity was 0.797 ± 0.21.
For `CCCCCCCCCCCCCCCC[n+]1ccccc1`, the relative enzymatic activity was 0.08 ± 0.011.
For `CN(C)[C@@H]1C(=O)[C@H](C(N)=O)C(=O)[C@@]2(O)C(=O)[C@@H]3C(=O)c4c(O)cccc4[C@@](C)(O)[C@H]3C[C@@H]12`, the relative enzymatic activity was 0.998 ± 0.19.
In the case of `Oc1cc(Cl)ccc1Oc1ccc(Cl)cc1Cl`, the relative enzymatic activity is reported as 1.12 ± 0.27.
In the case of `CCCCCCCCCCCCCCCC[N+](C)(C)C.[Br-]`, the relative enzymatic activity is reported as 0.112 ± 0.021.
For `CNC1C(O)C(OC2C(N)CC(N)C(OC3OC(C(C)O)C(O)C(O)C3N)C2O)OCC1(C)O` (centres undefined), the relative enzymatic activity was 0.95 ± 0.18.
`CCn1cc(C(=O)[O-])c(=O)c2cc3c(cc21)OCO3.[K+]` gave a relative enzymatic activity of 0.962 ± 0.22.
Work on `CC(=O)Oc1ccc(Cl)c2cccnc12` yielded a relative enzymatic activity of 0.983 ± 0.21.
Work on `O=[N+]([O-])C(Br)(CO)CO` yielded a relative enzymatic activity of 0.946 ± 0.23.
For `CC(=O)[O][Hg][c]1ccccc1`, the relative enzymatic activity was 1.08 ± 0.26.
